Only some compounds are listed: those with a hit (about 1.6% of all), similar ones and a draw of the others.
Rce1 inh – blocks yeast Ras-converting enzyme. yeast membranes, quenched prenylated peptide cleavage fluorescence. calls only. 290,000 compounds, 0.27% hits. AID 2563;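 active means fall in fluorescence gain of 50% or more versus controls, with final raw signal at or below 3038400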;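 further: plate controls were neutral control wells for no effect and wells lacking membranes for full effect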
Target sequence (Q03530 whole entry, looked up): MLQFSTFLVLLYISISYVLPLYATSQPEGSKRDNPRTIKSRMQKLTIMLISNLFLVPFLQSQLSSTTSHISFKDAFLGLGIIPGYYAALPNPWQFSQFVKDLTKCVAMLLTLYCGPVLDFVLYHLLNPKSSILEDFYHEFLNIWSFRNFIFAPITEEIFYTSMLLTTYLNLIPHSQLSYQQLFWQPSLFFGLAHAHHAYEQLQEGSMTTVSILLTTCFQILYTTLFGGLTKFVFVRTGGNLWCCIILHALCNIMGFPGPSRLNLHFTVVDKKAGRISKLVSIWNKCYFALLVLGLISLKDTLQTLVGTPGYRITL
NPR1 activator – GC-A (human) enzyme activation. P16066. HEK293 GC-A cells, cGMP TR-FRET, EC30 ANP; 0% at EC30 ANP, 100% saturating ANP. activation, % at 10 µM. 370,000 compounds, 0.14% hits. AID 1671463; in the data active means activation above about 40%
NPR2 activator – GC-B (human) receptor activation; P20594; activation, % at 10 µM; 370,000 compounds, 0.11% hits; AID 1920062; HEK293-GC-B cells, CNP EC30, cGMP TR-FRET; 0% at EC30 CNP, 100% saturating CNP;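 active means activation at 10 µM reaching about 35% in either raw or pattern-adjusted values, limit read from the data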
NSD2 HMT inh – inhibitors of human histone methyltransferase NSD2 | NSD2 peptide methylation, AlphaScreen, 120 min | inhibition, % at 12.5 µM | 310,000 compounds, 0.54% hits; in the data active means inhibition above about 50%
V-ATPase pH – regulators of yeast V-ATPase proton transport. 350,000 compounds, 0.37% hits. response, % at 10 µM. S. cerevisiae, pHLuorin cytosolic pH fluorescence; in the data active means response mostly above about 7.3%, no sharp cut-off; inactive means mostly below about 5.4%; further: actives read high
Efflux pump mplx – blocks antifungal efflux pumps in multiplex yeast assay. S. cerevisiae Candida pump triplex, Nile Red efflux. inhibition, % at 10 µM. 330,000 compounds, 0.44% hits. AID 485275;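 active means plate passing quality check with inhibition over a set limit, or well fluorescence over plate mean plus 4 SD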;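 further: Nile Red retained in pooled yeast measured as flow cytometry median fluorescence; 0% = buffer negative control and 100% = Enniatin B positive control; higher means more Nile Red kept so more efflux inhibition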
Yeast cmpd fluor – compound fluorescence in yeast efflux pump counter-screen; S. cerevisiae AD/pABC3, flow cytometry; fluorescence ratio to DMSO, % at 10 µM; shares compounds with Efflux pump mplx; 1,700 compounds, 4% hits;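 active means fluorescence ratio to DMSO above its plate's cutoff, the plate mean ratio plus 5 SD, cut at about 210% in these data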;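 further: unstained yeast with no Nile Red so the signal is compound autofluorescence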
CaMdr1 efflux inh – Candida Mdr1 efflux pump inhibition; shares compounds with Efflux pump mplx; inhibition, % at 10 µM; 1,700 compounds, 1% hits; S. cerevisiae AD/CaMDR1, Nile Red efflux, flow cytometry; in the data active means inhibition above about 26%;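 further: 0% = DMSO vehicle and 100% = reference inhibitor; higher means more Nile Red retained so more efflux inhibition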
Cdr2 pump inh – inhibitors of Candida albicans Cdr2 efflux pump | shares compounds with Efflux pump mplx | S. cerevisiae AD/CaCDR2, Nile Red retention, flow cytometry | Nile Red retention ratio vs DMSO, % at 10 µM | 1,700 compounds, 4% hits | AID 588520; in the data active means Nile Red retention ratio vs DMSO above about 190%;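 further: higher ratio means more blocking of Cdr2 efflux of the dye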
Cdr1 pump inh – inhibitors of Candida albicans Cdr1 efflux pump | shares compounds with Efflux pump mplx | 1,700 compounds, 1% hits | inhibition, % at 10 µM | S. cerevisiae AD/CaCDR1, Nile Red efflux, flow cytometry;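 active means inhibition above the screen-wide mean plus twice its standard deviation, cut at about 32% in these data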
* marks the source's active call; other numbers are inactive results; i = inactive; · = no result given.

SMILES | Rce1 inh | NPR1 activator | NPR2 activator | NSD2 HMT inh | V-ATPase pH | Efflux pump mplx | Yeast cmpd fluor | CaMdr1 efflux inh | Cdr2 pump inh | Cdr1 pump inh
CC(C)CC(C(=O)OCC(=O)Nc1cccc(Cl)c1)N1C(=O)C2CC=CCC2C1=O (stereo not given) | i | -0.4 | 1.3 | -2.4 | 1.6 | 2.7* | 102.2 | 0.1 | 114.4 | -0.1
COc1ccc(CN2C[C@]3(C=C4CCCCC4n4c(=O)n(-c5ccccc5)c(=O)n43)N=C2NC(=O)c2ccccc2)c(OC)c1 (stereo not given in full) | · | -2.4 | -3.2 | · | · | · | · | · | · | ·
O=C(/C=C/c1ccc2c(c1)OCO2)NCCCN1CCOCC1 | i | 1.1 | -2.2 | 1.4 | -1.6 | 11.1* | 98.2 | 0.0 | 99.7 | -0.1
Cc1cc(NC(=O)CCC(=O)N(Cc2ccco2)C(C(=O)NC2CCCCC2)c2ccccc2)no1 (stereo not given) | i | 0.1 | -7.0 | 1.2 | -1.3 | 0.1 | 104.5 | -0.1 | 118.5 | 0.0
N#Cc1nc(COc2ccc(Cl)cc2Cl)oc1N1CCOCC1 | i | 16.1 | -2.0 | 16.3 | -2.6 | 0.8* | 109.5 | 0.1 | 108.0 | 0.0
CC(=O)Nc1ccccc1OC(C)C(=O)NC(C)c1ccc(F)cc1 (stereo not given) | i | -3.6 | -0.7 | 3.1 | 4.5 | 5.8* | 116.8 | 0.0 | 131.3 | -0.1
c1cc2ccc3ccc(CN4CCOCC4)c4ccc(c1)c2c34 | i | -5.5 | 1.4 | -3.8 | 1.7 | 1.1* | 105.8 | 0.0 | 100.7 | 0.1
CC(COc1ccc(C#N)c(F)c1)CN1CCC(C(O)(c2ccccc2)c2ccccc2)CC1 (stereo not given) | · | -19.9 | -13.7 | · | · | · | · | · | · | ·
O=C(NCCO)/C(=C\c1ccc(Br)cc1)NC(=O)c1cccs1 | i | -2.0 | -2.6 | 11.6 | 7.9 | 7.5* | 103.1 | 0.1 | 96.3 | 0.0
N#CCC[C@H]1CC[C@]2(CCCN(C(=O)C3CCCCC3)C2)O1 | · | 3.2 | -5.8 | · | · | · | · | · | · | ·
CC(=O)c1c(N2CCN(C)CC2)[nH]c(-c2ccccc2)nc1=S | i | -3.9 | -4.5 | · | -4.2 | 1.5* | 103.4 | -0.1 | 152.2 | 0.0
Cc1ccc2c(c1)C(=O)N1[C@H]3c4cc(Cl)ccc4OC[C@@H]3[C@H](c3ccccc3)[C@]1(C)C(=O)N2 | · | -3.2 | 1.1 | · | 2.6 | -0.2 | 100.2 | -0.3 | 99.3 | -0.1
CC(C)(C)CN1CCNC(=O)C1CC(=O)N1CCN(c2ccccc2)CC1 (stereo not given) | i | 3.2 | 0.4 | -1.0 | 1.7 | 0.0 | · | · | · | ·
CCCCCC(=O)Nc1cc(S(=O)(=O)N2CCCCC2)ccc1N1CCCCC1 | · | 0.0 | -2.1 | -1.2 | 9.5 | · | · | · | · | ·
O=S1(=O)c2c(NCc3ccco3)cccc2Oc2ccccc2CN1Cc1cn(Cc2cccc(F)c2)nn1 | · | 0.3 | 0.7 | · | · | · | · | · | · | ·
CNC(=S)Nc1ccc(C)cc1 | i | -1.0 | 5.1 | 2.6 | 0.7 | 11.1* | 99.8 | -0.1 | 101.8 | -0.1
COc1ccc(NC(=O)CSc2ncnc3scc(-c4ccc(C)cc4)c23)cc1OC | · | 3.0 | 1.2 | -9.3 | · | · | · | · | · | ·
CC[C@H](CCCCCCCn1ccc2ccccc21)CCC(=O)N(c1ccccc1)c1ccccc1 | · | 0.4 | 5.8 | · | · | · | · | · | · | ·
Nc1nnc(SCc2ccc(Cl)cc2)s1 | i | 3.4 | -6.4 | 1.7 | 0.5 | -0.2 | · | · | · | ·
CCOC(=O)C1CCN(S(=O)(=O)c2ccc3c(c2)CCN3C(=O)C2CCC2)CC1 | i | · | · | -0.6 | 0.4 | 0.3 | 118.0 | -0.1 | 120.5 | 0.3
Cc1cc(NC(=O)CCC(=O)N(Cc2ccco2)C(C(=O)NC2CCCC2)c2ccccc2C)no1 (stereo not given) | i | -2.3 | -2.1 | · | 0.3 | 0.1 | 85.4 | -0.4 | 89.9 | -0.1
C[C@@]12C(=O)Nc3ccc(F)cc3C(=O)N1[C@H]1c3cc(Cl)ccc3OC[C@@H]1[C@@H]2c1ccccc1 | · | -2.0 | 0.0 | · | 2.0 | -0.1 | 128.1 | 0.0 | 126.7 | 0.2
O=C(Nc1nc2c(Cl)cccc2s1)C1CC1 | i | 36.8 | -0.6 | -9.8 | -1.7 | -0.1 | · | · | · | ·
CN(C)S(=O)(=O)c1ccc(N2CCCC2)c(C(=O)Nc2nc3c(ccc4ccccc43)s2)c1 | i | 9.9 | 0.8 | -3.1 | -4.3 | 1.9* | 107.9 | 0.0 | 122.6 | 0.4
S=c1[nH]nc(-c2ccccc2)n1Cc1ccccc1 | i | -0.5 | -4.1 | 3.2 | 3.3 | 0.0 | · | · | · | ·
SMILES | Rce1 inh | NPR1 activator | NPR2 activator | NSD2 HMT inh | V-ATPase pH | Efflux pump mplx | Yeast cmpd fluor | CaMdr1 efflux inh | Cdr2 pump inh | Cdr1 pump inh
CCOc1ccc(NC(=O)c2cn(-c3ccc(OCC)cc3)c(=O)c3cc(OC)c(OC)cc23)cc1 | i | 19.1 | 28.6 | -2.1 | -2.2 | 0.7 | · | · | · | ·
Cc1cc(Cl)c2oc(C(=O)NCC(C)(C)N3CCOCC3)c(C)c2c1 | i | -0.7 | -2.4 | 2.3 | -1.1 | 0.6* | 128.1 | 0.0 | 102.2 | 0.2
CCCCCCNC(=O)C1CSCCS(=O)(=O)N1Cc1ccc(OC)cc1 (stereo not given) | · | 0.4 | -3.1 | · | · | · | · | · | · | ·
O=C1CSc2ccc(C(=O)N3CCCC(C(=O)N4CCCN(Cc5ccccc5)CC4)C3)cc2N1 (stereo not given) | · | -4.4 | -9.2 | 11.5 | · | · | · | · | · | ·
C=CCNC(=O)CN(C(=O)c1csc2ccc(Cl)cc12)c1cccc(Br)c1 | · | -12.6 | -16.3 | 0.3 | · | · | · | · | · | ·
CC(=O)c1ccc(NS(=O)(=O)Cc2ccc(Cl)cc2)cc1 | i | 0.7 | -2.8 | -3.7 | -4.8 | 0.8* | 103.1 | -0.1 | 100.7 | 0.0
CCOC(=O)c1[nH]c2ccc(OC)cc2c1NC(C)=O | i | 0.0 | 9.8 | 1.1 | -2.3 | -0.1 | · | · | · | ·
Cc1ccc2nc(C(Cl)(Cl)Cl)nc(N/N=C/c3ccncc3)c2c1 | i | -5.9 | -0.8 | -1.6 | -7.8 | 0.4* | 104.6 | 0.2 | 101.8 | 0.0
COc1ccccc1CNC(=O)c1ccc(CS(=O)(=O)c2ccc(Cl)cc2)o1 | · | · | · | -5.0 | · | · | · | · | · | ·
COc1cccc(NC(=O)NC2CCCCN(Cc3ccc(C)cc3)C2=O)c1 (stereo not given) | · | 2.4 | -1.8 | · | · | · | · | · | · | ·
Cc1nn(CC(=O)NCc2cccs2)c(=O)c2nn(-c3ccccc3)c(C)c12 | i | -2.2 | -16.3 | -2.5 | -2.2 | 6.2* | 99.3 | -0.2 | 89.0 | 0.0
Oc1c(C(c2ccccn2)N2CCC(Cc3ccccc3)CC2)cc(Cl)c2cccnc12 (stereo not given) | i | 2.2 | -2.5 | -3.0 | · | 52.7* | 97.8 | -0.3 | 108.3 | 0.0
COc1ccc(N2C(=O)CC(NNC(=O)c3ccco3)C2=O)cc1 (stereo not given) | i | 2.1 | 1.6 | 3.2 | -4.3 | 2.1* | 104.6 | 0.0 | 110.1 | -0.1
CC1Cc2ccccc2N1S(=O)(=O)c1cccc(C(=O)N2CCN(c3ncccn3)CC2)c1 (stereo not given) | i | 3.1 | 8.3 | -1.1 | 2.8 | 0.9* | 105.8 | -0.1 | 102.9 | -0.1
COc1ccc2c(c1)OC[C@H]1[C@H]2N2C(=O)c3cc(OC)c(OC)cc3NC(=O)[C@@]2(C)[C@H]1c1ccccc1 | · | -4.1 | 6.8 | · | -2.5 | 48.2* | 538.8* | 79.2* | 111.6 | 33.5*
